13 compounds from PubChem BioAssay (NCATS) can be followed below.

Several values for one entry are separate records, joined by “and”; a condition that tells them apart may be missing. Identical values can stand only once. Records with an inconclusive call do not appear. A number with no mark means an inactive call. Activity calls are given as the source filed them. Unless noted, calls come from the whole dose curve; as a rule, active = well fitted curve in the direction sought with a large enough effect; inconclusive = small, poorly fitted or top-dose-only effect, or another doubt; inactive = no such curve, though single readings can be large; an effect the other way counts as inactive or inconclusive.

For test [1], the target named is Calcium and integrin-binding protein 1 (Homo sapiens) (UniProt Q99828). Description: Primary qHTS for Identification of Calcium Integrin Binding Protein 1 (CIB1) Competitor (AID 1508620).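 Note: GST tagged CIB1 binding a fluorescein labelled alphaIIb integrin peptide tracer; top concentration of the series differs between compounds.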 An outline of the steps:
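Fluorescence polarization competition: CIB1-GST (1 uM final) preincubated with compound 15 min at room temperature, then FITC-labeled alphaIIb peptide (100 nM final) added for another 15 min. Polarization read at Ex 480/Em 540.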
(In general: In qHTS, concentration-response curves come from the screen itself.)

Test [2] in a line: Primary qHTS for inhibitors of La Crosse Virus (LACV) - induced cell death in SH-SY5Y cells (AID 1508616).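 Note: top concentration of the series differs between compounds; higher means more rescue of cells from virus-induced death.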 An outline of the steps:
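Readout was luminescence from ATPLite 1step added after a 6-day LACV infection (0.01 MOI) of SH-SY5Y cells that had received pin-transferred compound 24 hr after seeding.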

A short description of test [3]: A High-Content qHTS Against Drug Library for the Identification of Small Molecules that Inhibit DYT1 Early Onset Primary Dystonia-Associated Cell Pathology (AID 1645839; calls by dose curve; note: series mostly up to about 46 µM). The essentials:
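Readout: %pathology, the punctate EGFP-TorsinA distribution from imaging, as the primary channel and cell count as the toxicity counterscreen. HEK293 Flp-In cells expressing delE TorsinA were induced with tetracycline and treated with compound for 48 h.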

Test [4] addresses Cytochrome P450 2D6 (Homo sapiens) (UniProt P10635). Description: Cytochrome P450 family 2 subfamily D member 6 (CYP2D6) small molecule antagonists: luciferase biochemical (cell-free) qHTS assay (AID 1645840; active = well fitted curve in the direction sought with a large enough effect in the repeat runs; an effect the other way counts as inactive or inconclusive; note: nearly all actives have a fitted effect of over 55% in size; note: potency is the fitted concentration of half-maximal effect). An outline of the steps: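 P450-Glo luminescent screen: recombinant CYP2D6 enzyme–proluciferin substrate mix preincubated with compound 10 min at room temperature, then NADPH regeneration added for 1 h at room temperature. Detection reagent added for 20 min; luciferin light read as relative luminescence units.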

In test [5] the target is Cytochrome P450 2C9 (Homo sapiens) (UniProt P11712). The experiment in a line: Cytochrome P450 family 2 subfamily C member 9 (CYP2C9) small molecule antagonists: luciferase biochemical (cell-free) qHTS assay (AID 1645842; active = well fitted curve in the direction sought with a large enough effect in the repeat runs; an effect the other way counts as inactive or inconclusive; note: nearly all actives have a fitted effect of over 55% in size; note: potency is the fitted concentration of half-maximal effect). The essentials: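 Luminescence, after 20 min with luciferin detection reagent, reflected CYP2C9 turnover during a 1 h NADPH-driven reaction at 37C. Enzyme-substrate mix contained 0.4% bovine serum albumin and was preincubated with compound 10 min at room temperature.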
Cytochrome P450 2C9 (Homo sapiens), sequence (P11712 whole entry, looked up): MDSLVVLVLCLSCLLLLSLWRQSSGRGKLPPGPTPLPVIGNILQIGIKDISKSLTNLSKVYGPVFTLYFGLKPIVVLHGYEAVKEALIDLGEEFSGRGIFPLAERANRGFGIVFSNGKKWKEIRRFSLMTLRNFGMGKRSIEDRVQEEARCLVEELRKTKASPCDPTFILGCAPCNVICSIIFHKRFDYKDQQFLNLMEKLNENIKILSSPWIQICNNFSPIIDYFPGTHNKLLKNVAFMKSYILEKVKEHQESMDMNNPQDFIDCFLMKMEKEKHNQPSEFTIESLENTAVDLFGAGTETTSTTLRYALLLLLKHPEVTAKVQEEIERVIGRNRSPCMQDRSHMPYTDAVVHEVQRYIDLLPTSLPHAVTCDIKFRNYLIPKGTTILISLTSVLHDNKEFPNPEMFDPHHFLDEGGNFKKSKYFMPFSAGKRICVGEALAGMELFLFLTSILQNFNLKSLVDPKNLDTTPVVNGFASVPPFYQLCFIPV

Test [6] can be described thus: Primary qHTS for small molecule stabilizers of the endoplasmic reticulum resident proteome: Secreted ER Calcium Modulated Protein (SERCaMP) assay (AID 1508630). The essentials:
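GLuc-SERCaMP-expressing SH-SY5Y cells, pretreated 16 h with compound, are challenged with thapsigargin to empty ER calcium stores; after 4 h, coelenterazine is added directly to the medium and luminescence is imaged.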

The nature of test [7]: Primary qHTS for inhibitors of nuclear receptor binding SET domain protein 2 (NSD2) in an isogenic RCH-ACV NSD2 p.E1099K mutant (9B) (AID 1645876). Note: nearly all actives have a fitted effect of over 70% in size. Note: potency is the fitted concentration of half-maximal effect.
A short description of test [8]: Primary qHTS for inhibitors of nuclear receptor binding SET domain protein 2 (NSD2) in an RCH-ACV wild type WT cells (2C) (AID 1645877). Note: nearly all actives have a fitted effect of over 70% in size. Note: potency is the fitted concentration of half-maximal effect.
Test [9] deals with Calcium and integrin-binding protein 1 (Homo sapiens) (UniProt Q99828). Description: Confirmatory qHTS for Identification of Calcium Integrin Binding Protein 1 (CIB1) Competitor (AID 1508617). Note: nearly all actives have a fitted effect of over 65% in size. The essentials:
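Binding competition between test compounds and fluorescent alphaIIb peptide for 1 uM CIB1-GST is monitored by FP at 480/540 nm. Final compound range is up to 114 uM; unlabeled peptide serves as reference competitor.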

Cytochrome P450 2D6 (Homo sapiens), sequence (P10635 whole entry, looked up): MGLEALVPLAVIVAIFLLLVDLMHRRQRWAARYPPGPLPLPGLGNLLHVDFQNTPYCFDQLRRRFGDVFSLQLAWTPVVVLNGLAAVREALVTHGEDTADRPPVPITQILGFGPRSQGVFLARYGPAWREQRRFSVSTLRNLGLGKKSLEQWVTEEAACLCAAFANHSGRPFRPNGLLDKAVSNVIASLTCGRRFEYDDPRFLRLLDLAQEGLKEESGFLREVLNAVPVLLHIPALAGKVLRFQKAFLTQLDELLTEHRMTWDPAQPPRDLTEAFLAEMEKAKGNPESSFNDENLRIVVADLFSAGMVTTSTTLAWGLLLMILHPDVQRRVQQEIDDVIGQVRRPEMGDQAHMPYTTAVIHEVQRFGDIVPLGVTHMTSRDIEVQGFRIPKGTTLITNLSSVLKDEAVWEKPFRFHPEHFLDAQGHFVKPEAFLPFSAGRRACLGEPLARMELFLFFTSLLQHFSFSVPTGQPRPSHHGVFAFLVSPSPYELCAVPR
Calcium and integrin-binding protein 1 (Homo sapiens), sequence (Q99828 whole entry, looked up): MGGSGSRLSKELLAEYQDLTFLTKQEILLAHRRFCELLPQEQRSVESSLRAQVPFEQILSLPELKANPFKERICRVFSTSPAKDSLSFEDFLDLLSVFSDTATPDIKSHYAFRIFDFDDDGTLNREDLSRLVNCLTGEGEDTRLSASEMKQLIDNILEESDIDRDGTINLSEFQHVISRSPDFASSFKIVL

As to `COc1cc(N2CCN(C)CC2)ccc1Nc1nc(N)c(C(=O)c2c(Cl)cccc2Cl)s1`, in [1], the Potency entry was “inactive”.

For `CC(C)n1c(C=C[C@H](O)C[C@H](O)CC(=O)O)c(-c2ccc(F)cc2)c2ccccc21`, the Potency entry in test [1] is “inactive”.

As to `OC[C@H]1O[C@@H](OCCc2ccc(O)cc2)[C@H](O)[C@@H](O)[C@H]1O`, the result in test [2] and in test [3] was inactive. Moreover, the Potency entry in [1], in test [4] and in test [5] was “inactive” in each case.

For `CCNC(=O)CCCC=CC[C@@H]1[C@H](C=CC(O)CCc2ccccc2)[C@@H](O)C[C@@H]1O` (stereo not given in full), the Potency result in test [1] was “inactive”.

Turning to `CC=C1C2C=C(C)CC1(N)c1ccc(=O)[nH]c1C2` (stereo not given), the Potency entry in test [1] is “inactive”.

As to `CC(C)c1c(C(=O)Nc2ccccc2)c(-c2ccccc2)c(-c2ccc(F)cc2)n1CC[C@H](O)C[C@@H](O)CC(=O)O`, the Potency result in [1] is “inactive”.

Regarding `O=C1NC(=O)C(=Cc2ccc(-c3ccc(F)cc3O)o2)S1`, the Potency result in test [1] was “inactive”.

On to `CN(C)CCN(Cc1ccc(Cl)cc1)c1ccccn1`, for which the compound was classed as inactive in [2]. Further, the Potency entry in [1], in test [6] and in test [7] was “inactive” in each case. Moreover, in test [4], the Potency is 0.0692 µM (active).

For `COc1cc(CNC(=O)CCCCC=CC(C)C)ccc1O`, in test [1], the Potency result was “inactive”.

For the compound `O=C(Nc1cccc2c(=O)cc(-c3nn[nH]n3)oc12)c1ccc(OCCCCc2ccccc2)cc1`, the result in test [2] and in test [3] was inactive. The Potency result in test [1], in [7] and in test [8] was “inactive” each time. The Potency in [4] is 15.5 µM (active); in test [5], 7.76 µM (active).

Consider `COc1ccc(-c2nc3ccc(C4=NNC(=O)CC4C)cc3[nH]2)cc1` (stereo not given), for which the outcome in test [2] was inactive. The Potency result in test [1] and in test [4] was “inactive” throughout. The Potency was 9.44 µM (active) and 14.8 µM (active) in [7]; 5.96 µM (active) and 11.8 µM (active) in test [8].

Turning to `CN(C)CCCNC(=O)c1ccc(-c2cc(O)c3ncccc3c2)cc1`, the Potency result in test [9] was “inactive”. The Potency was 9.2 µM (active) and 10.5 µM (active) in [7]; 10.3 µM (active) and 9.34 µM (active) in test [8].

Consider `CCCCC[C@H](O)C=C[C@H]1[C@H](O)CC(=O)[C@H]1CC=CCCCC(=O)O`, for which the compound was classed as inactive in test [2] and in test [3]. In addition, the Potency result in [1], in test [6], in test [4] and in test [5] was “inactive” each time. In addition, the values for the Potency in test [7] and in test [8] were 417 nM (active) and 23.7 µM (active), respectively.
